Compounds with a hit are over-represented: about 2.4% of the library has one in this group of screens.
TLR4-MyD88 BLA: blocks binding of human TLR4 to MyD88 | O00206+Q99836 | HeLa CL3-4 TLR4/MyD88 BLA complementation, FRET ratio | inhibition, % at 8.4 µM | 0.18% of 200,000 active; in the data active means inhibition above about 25%;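 further: 0% = vehicle and 100% = reference inhibitor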
HTR2A ag: agonists of mouse serotonin 5-HT2A receptor (HTR2A). P35363. CHO-K1 mHTR2A beta-arrestin complementation, luminescence; percent of 30 µM serotonin response. activation, % at 7.6 µM. 0.66% of 360,000 active;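 active means activation above a run cutoff, the mean activation of all tested compounds plus 3 SD, cut at about 14% in these data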;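 further: 0% = plate median of compound wells and 100% = 30 µM serotonin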
ABHD5-PLIN5 inh: blocks binding of human ABHD5 to perilipin-5 | Q00G26+Q8WTS1 | Split G. princeps luciferase complementation, luminescence, 4 h | inhibition, % at 4 µM | 0.78% of 360,000 active;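 active means inhibition above the mean inhibition across every tested compound plus 3 SD, cut at about 22% in these data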;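 further: 0% = DMSO only wells and the 100% control is not disclosed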
NOD2 RIPK2 PPI: inhibitors of human NOD2-RIPK2 interaction. CHO BLA complementation NOD2-RIPK2, CCF4 ratio. inhibition, % at 4.98 µM. 0.38% of 360,000 active. AID 624267; in the data active means inhibition above about 21%;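 further: 0% = vehicle only and 100% = reference blocker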
Target sequence (O43353 whole entry, looked up): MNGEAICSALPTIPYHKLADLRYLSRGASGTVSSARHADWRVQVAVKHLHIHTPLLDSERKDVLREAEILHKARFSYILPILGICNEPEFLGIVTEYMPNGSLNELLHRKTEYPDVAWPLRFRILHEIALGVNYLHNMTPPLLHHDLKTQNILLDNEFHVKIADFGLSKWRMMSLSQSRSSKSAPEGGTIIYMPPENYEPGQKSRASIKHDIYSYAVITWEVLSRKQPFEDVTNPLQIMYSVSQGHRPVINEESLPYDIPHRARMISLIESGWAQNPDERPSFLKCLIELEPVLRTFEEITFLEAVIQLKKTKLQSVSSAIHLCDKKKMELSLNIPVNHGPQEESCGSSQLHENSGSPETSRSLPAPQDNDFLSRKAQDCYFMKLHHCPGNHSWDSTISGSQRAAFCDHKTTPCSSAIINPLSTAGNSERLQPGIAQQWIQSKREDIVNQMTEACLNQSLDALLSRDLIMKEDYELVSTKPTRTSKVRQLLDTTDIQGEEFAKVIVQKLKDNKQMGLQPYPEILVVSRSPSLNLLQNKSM
TLR9-MyD88 inh: inhibitors of human TLR9-MyD88 binding; Q9NR96+Q99836; CHO BLA complementation TLR9-MyD88, CCF4 FRET ratio; inhibition, % at 4.98 µM; 0.21% of 340,000 active; AID 504734;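 active means inhibition above the mean over all tested compounds plus 3 SD, cut at about 21% in these data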;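 further: 0% = DMSO only wells and 100% = clavulanate BLA inhibitor control wells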
CRFR2-BP antag: blocks CRF-induced signaling of the CRF-BP/CRF-R2 complex. HEK293 CRF-R2/CRF-BP, CRF-induced calcium fluorescence. 0.59% of 350,000 active. inhibition, % at 11.8 µM;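 active means inhibition of the ligand-induced calcium signal above about 50% at the single tested concentration, limit read from the data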
ABHD5 PLIN5 conf: confirmation of human ABHD5-PLIN5 interaction inhibitors; shares compounds with ABHD5-PLIN5 inh; biochemical ABHD5-PLIN5 interaction, luminescence; inhibition, % at 4 µM; 67% of 2,200 active; in the data active means inhibition above about 23%;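 further: 0% = DMSO vehicle wells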
HNF4 counter: HNF4 split-luciferase signal hit, counter-screen; shares compounds with ABHD5-PLIN5 inh; HNF4 dimerization, luminescence, biochemical; inhibition, % at 4 µM; 77% of 2,200 active; AID 651674;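 active means mean inhibition across replicate wells exceeding the computed hit threshold, cut at about 13% in these data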;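 further: light from luciferase halves that rejoin when HNF4 fusion proteins dimerize; 0% = DMSO only wells and the 100% control is not given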
NOD2 RIPK2 conf: confirmation of human NOD2-RIPK2 interaction inhibitors; shares compounds with NOD2 RIPK2 PPI; CHO cells, NOD2-RIPK2 BLA complementation, CCF4 FRET; inhibition, % at 4.98 µM; 70% of 1,200 active;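 active means mean inhibition across replicates above a set limit taken from the earlier primary screen, cut at about 21% in these data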;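 further: 0% = DMSO-only wells and the high end = clavulanate BLA-blocked wells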
NOD2 BLA counter: counter-screen for NOD2-RIPK2 interaction inhibitors: BLA reporter | AID 624371 | inhibition, % at 4.98 µM | 57% of 1,200 active | shares compounds with NOD2 RIPK2 PPI | CHO BLA reporter, CCF4 FRET ratio, counterscreen;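 active means mean inhibition above the low-control mean inhibition plus three low-control SD, cut at about 11% in these data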;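 further: 0% = DMSO only wells and 100% = clavulanate high control wells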
Active calls of the source: *; . = not tested or not shown.

SMILES | TLR4-MyD88 BLA | HTR2A ag | ABHD5-PLIN5 inh | NOD2 RIPK2 PPI | TLR9-MyD88 inh | CRFR2-BP antag | ABHD5 PLIN5 conf | HNF4 counter | NOD2 RIPK2 conf | NOD2 BLA counter
O=S(=O)(Nc1ccc(C(O)(C(F)(F)F)C(F)(F)F)cc1)c1ccc(Cl)c2nonc12 | . | 12 | 42* | 29* | . | . | 51* | 48* | 32* | 4
O=C(c1cc2c(c(-c3cccc(-c4ccncc4)c3)n1)[C@@H](CCO)N(C(=O)c1ccc3c(c1)OCO3)C2)N1CCOCC1 | . | 3 | -8 | -3 | . | . | . | . | . | .
COc1ccc(-n2sc3ccccc3c2=O)cc1 | . | -5 | 76* | 26* | 0 | -1 | 81* | 120* | 44* | 7
Cc1ccccc1N1C(=O)CC(Sc2nnc(-c3ccccc3)o2)C1=O (stereo not given) | -7 | -7 | 35* | 43* | -5 | -4 | 60* | 98* | 34* | 6
COc1cccc(C(C)(O)c2nc(-c3ccc(N(C)C)cc3)cs2)c1 (stereo not given) | . | 1 | -5 | 0 | . | . | . | . | . | .
O=[N+]([O-])c1ccc(Sc2ccncn2)c([N+](=O)[O-])c1 | . | 0 | 29* | 24* | 12 | -9 | 41* | 41* | 23* | -1
COC(C/C=C/C(=O)COCc1ccccc1)OC | . | 2 | 24* | 0 | -7 | 38 | 46* | 43* | . | .
CCOC(=O)Nc1ccc2c(c1)N(C(=O)CCN(CC)CC)c1ccccc1S2=O (stereo not given) | . | -1 | 23* | 31* | 2 | 8 | 21 | 78* | 13 | 1
CC1(C)CC(=O)C2=C(C1)NC1=C(C(=O)c3ccccc31)C2c1ccccc1 (stereo not given) | -2 | -5 | 10 | 7 | -5 | -17 | . | . | . | .
CCCS(=O)(=O)NC(=O)C1(C)CCCN(C(=O)c2c(OC)cccc2OC)C1 (stereo not given) | . | -1 | -4 | 14 | . | . | . | . | . | .
COC(=O)CCS(=O)(=O)c1nc(-c2ccccc2)cc(C(F)(F)F)n1 | 15 | 3 | 51* | 44* | 19 | -8 | 85* | 105* | 59* | 13*
O=C1Nc2ccccc2/C1=C\C(=O)c1ccccc1 | . | 0 | 50* | 30* | 1 | -5 | 82* | 96* | 29* | -2
C[C@@H]1CN([C@@H](C)CO)C(=O)CCCn2nncc2CO[C@@H]1CN(C)S(=O)(=O)c1cccc(F)c1 | . | 3 | 4 | 5 | -4 | 11 | . | . | . | .
COc1ccc(-n2sc3ccc(F)cc3c2=O)cc1 | . | 12 | 86* | 40* | 16 | -3 | 93* | 120* | 40* | 2
CCOC(=O)C1CCN(Cc2cc(Cl)c3ccccc3c2O)CC1 | . | 7 | 66* | 28* | 4 | -4 | 20 | 55* | 4 | 5
CCc1ccc2c(c1)/C(=C/C(=O)c1cccs1)C(=O)N2 | 17 | 3 | 83* | 47* | 11 | -3 | 90* | 96* | 42* | 2
CC(=O)OC1CCC2(C)C(CCC3C4CC=C(C(C)=O)C4(C)OC(=O)CC32)C1 (stereo not given) | . | -1 | 61* | 39* | -2 | -21 | 88* | 93* | 39* | -3
COC[C@H]1CCCN1[C@H]1CS(=O)(=O)N[C@@H]1COCc1ccccc1 | . | 6 | 0 | -7 | . | . | . | . | . | .
COC(=O)[C@]1(Sc2ccc(C)cc2)CC(=O)N[C@@H]1c1ccccc1 | . | -3 | -7 | -5 | . | . | . | . | . | .
CC1(C(=O)NS(=O)(=O)C2CC2)CCN(C(=O)CSc2ccccc2)C1 (stereo not given) | . | -2 | -2 | -9 | . | . | . | . | . | .
CCCCNC(=O)c1nc(-c2cccs2)oc1-c1ccc(Cl)cc1 | . | -2 | -9 | -9 | . | . | . | . | . | .
O=C1/C(=C\c2ccc(Cl)c(Cl)c2)CN(C(=O)CCN2CCOCC2)C/C1=C/c1ccc(Cl)c(Cl)c1 | . | -7 | 99* | 39* | -7 | -71 | 103* | 108* | 76* | 5
O=C(Nc1ccccc1[N+](=O)[O-])OCC=Cc1ccccc1 | . | 8 | 2 | -1 | 2 | -7 | . | . | . | .
COc1ccc(-c2cc(C(F)(F)F)nc(S(C)(=O)=O)n2)cc1 | 15 | -2 | 48* | 33* | 17 | 6 | 67* | 91* | 42* | 2
Cc1cccc(CS(=O)(=O)c2ncc(Cl)c(C(=O)NCc3ccc4c(c3)OCO4)n2)c1 | . | -10 | 49* | 39* | 0 | 10 | 87* | 105* | 42* | 10
SMILES | TLR4-MyD88 BLA | HTR2A ag | ABHD5-PLIN5 inh | NOD2 RIPK2 PPI | TLR9-MyD88 inh | CRFR2-BP antag | ABHD5 PLIN5 conf | HNF4 counter | NOD2 RIPK2 conf | NOD2 BLA counter
CC1(Oc2ccc3ccccc3c2)CCN(Cc2cccn2-c2nccs2)C1 (stereo not given) | . | 7 | 4 | -2 | . | . | . | . | . | .
CCCN1C(=O)S/C(=C\c2ccc(N3CCOCC3)o2)C1=O | 19 | 0 | 74* | 25* | 19 | 17 | 54* | 109* | 13 | 7
CCNc1nc(Sc2ccc(C)cc2)cc(C(F)(F)F)n1 | 8 | -4 | -5 | 6 | -2 | 0 | . | . | . | .
Nc1cc(-c2ccc(Br)cc2)nn1Cc1ccccc1 | -9 | -8 | -5 | 3 | 2 | -6 | . | . | . | .
CCOc1ccc(N/C(SCc2cccc([N+](=O)[O-])c2)=C(/C#N)C(N)=O)cc1 | 16 | -3 | -3 | -12 | -4 | -4 | . | . | . | .
O=C(/C=C1\C(=O)Nc2ccccc21)/C=C1\C(=O)Nc2ccccc21 | . | -7 | 63* | 25* | 14 | -26 | 102* | 105* | 74* | 16*
C=CS(=O)(=O)c1ccc(Oc2ccc(S(=O)(=O)C=C)cc2)cc1 | 23 | 2 | 86* | 36* | 15 | 2 | 100* | 102* | 51* | 17*
CC1=C(CO)C(=O)OC([C@@H](C)C2CC[C@H]3C4C[C@H]5O[C@]56[C@@H](O)C=CC(=O)[C@]6(C)C4CC[C@]23C)C1 (stereo not given in full) | . | -3 | 65* | 47* | 3 | -7 | 77* | 77* | 63* | 7
C[C@H]1CCCCO[C@H](CN(C)Cc2ccc(C(=O)O)cc2)[C@@H](C)CN([C@@H](C)CO)C(=O)c2cc(NS(=O)(=O)c3cn(C)cn3)ccc2O1 | . | -1 | 0 | 3 | -2 | 18 | . | . | . | .
O=C(/C=C/c1ccc([N+](=O)[O-])cc1)NCc1cccnc1 | -3 | 0 | 1 | -6 | -11 | 15 | . | . | . | .

Bioassay records (PubChem BioAssay)
